# Test results as given in PubChem BioAssay AID651658 (Broad Institute, 2012).
# Screen size: about 340,000 compounds; about 5,100 (1.5%) were called active. This is one part of a sample in which actives are shown more often than they occur.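 Rule for the calls: active = mean Tm shift, scaled 0 neutral to 100 positive control, at about 1.3% or above, every replicate too (limit read from the data); inconclusive = no clear call, values can overlap the other calls; inactive = the rest.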
# Biological target: Fibroblast growth factor 22 (Homo sapiens) (UniProt Q9HCT0)
# Sequence (Q9HCT0 whole entry, looked up): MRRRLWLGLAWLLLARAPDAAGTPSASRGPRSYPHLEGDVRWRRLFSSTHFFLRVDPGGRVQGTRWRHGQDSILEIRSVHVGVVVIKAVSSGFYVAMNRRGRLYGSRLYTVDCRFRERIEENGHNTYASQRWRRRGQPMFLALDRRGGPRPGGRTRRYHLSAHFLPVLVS
# Assay: FGF22 ligand-induced thermal stabilization – biophysical, thermal shift, single point, FGF22 synaptogenesis inhibitor project, primary screen (AID 651658)
# Conditions: recombinant FGF22 thermal shift, SYPRO orange fluorescence; at 9.99 µM; stronger effect = higher value; percent of sucrose octasulfate shift, DMSO zero
row,Structure (SMILES),"activity (Tm shift, normalised)"
1,CO[C@H]1CN(C)C(=O)c2cc(NC(=O)Nc3cccc(F)c3)ccc2OC[C@@H](C)N(C)C[C@H]1C,0.028% (inactive)
2,CC(=O)Nc1ccc(/C=N/Nc2ccc(C(=O)c3c(C)cc4ccccn34)cc2[N+](=O)[O-])cc1,-0.063% (inactive)
3,CO[C@@H]1CN(C)C(=O)c2ccc(NC(=O)Nc3ccccc3)cc2OC[C@@H](C)N(C(=O)CN(C)C)C[C@H]1C,-0.352% (inactive)
4,COC(=O)C1=C(N)Oc2cc(C)[nH]c(=O)c2C1c1ccc(Cl)cc1 (stereo unspecified),-0.032% (inactive)
5,COc1ccc(NC(=O)N[C@H]2C=C[C@H](CC(=O)NCc3ccccn3)O[C@H]2CO)cc1,0.256% (inactive)
6,CN(C)CCCn1c(=O)n(Cc2ccccc2)c(=O)c2c3c(sc21)CCCCC3,5.16% (active)
7,CCC(O)CNc1nc(-n2nc(C)cc2C)nc2sc3c(c12)CC(C)(C)OC3 (stereo unspecified),-0.058% (inactive)
8,CC(=O)N1[C@@H](CO)[C@@H](c2ccc(C3=CCCC3)cc2)C12CN(C(=O)C1CC1)C2,-0.078% (inactive)
9,NS(=O)(=O)c1ccccc1NC(=O)c1c(O)c2ccccc2[nH]c1=O,0.089% (inactive)
10,COC(=O)c1ccc(NC(=S)Nc2cccc(C)n2)cc1,42.2% (inactive)
11,COc1ccccc1-n1c(SCC(=O)Nc2ccc(Cl)cc2)nc(O)c(Cc2ccccc2)c1=O,43.9% (active)
12,COc1cccc(CN2CC3(CN(Cc4ccccn4)C3)c3c([nH]c4cc(OC)ccc34)[C@@H]2CO)c1,0.052% (inactive)
13,COc1cccc(CNC(=O)c2n[nH]c3ccccc23)c1,0.239% (inactive)
14,OC[C@@H]1Nc2ccc(-c3ccc(F)cc3)cc2[C@@H]2[C@H]1CCN2Cc1ccc(F)cc1,-0.323% (inactive)
15,CC(NCC(=O)Nc1cc(Cl)cc(Cl)c1)c1ccccc1 (stereo unspecified),-0.134% (inactive)
16,COCC#Cc1ccc([C@H]2[C@H]3CN(Cc4ccncc4)CCCCN3[C@H]2CO)cc1,0.633% (inactive)
17,Cn1cc(Cl)c(C(=O)NNC(=S)Nc2cccc(Cl)c2)n1,44.2% (active)
18,CC1CCCN(CC(O)COc2ccc3c(c2)OCO3)C1 (stereo unspecified),0.154% (inactive)
19,O=[N+]([O-])c1ccc2c(c1)C(O)n1nc(-c3ccccc3)nc1S2 (stereo unspecified),0.035% (inactive)
20,CO[C@H](CN(C)C(=O)c1cnccn1)[C@@H](C)CN([C@@H](C)CO)S(=O)(=O)c1ccccc1,0.08% (inactive)
21,COc1ccc(NC(=O)N[C@H]2CC[C@@H](CCNC(=O)c3cc(Cl)cc(Cl)c3)O[C@H]2CO)cc1,0.37% (inactive)
22,O=C(C[C@H]1CC[C@H]2[C@@H](COC[C@H](O)CN2C(=O)c2ccccc2F)O1)NCc1ccccc1,0.053% (inactive)
23,CO[C@H]1CN(C)C(=O)c2cc(NS(=O)(=O)c3ccccc3)ccc2OC[C@H](C)NC[C@@H]1C,-0.185% (inactive)
24,Cc1ccc(S(=O)(=O)Nc2nc3ccccc3s2)cc1[N+](=O)[O-],2.09% (active)

row,Structure (SMILES),"activity (Tm shift, normalised)"
1,Cc1cccc(OCC(O)CN2CCN(CCN3C(=O)c4cccc5cccc(c45)C3=O)CC2)c1C (stereo unspecified),0.358% (inactive)
2,C[C@H](CO)N1C[C@H](C)[C@@H](CN(C)Cc2ccc(C(=O)O)cc2)Oc2ccc(NC(=O)Cn3cnnn3)cc2CC1=O,-0.125% (inactive)
3,COc1ccc(S(=O)(=O)N(C)C[C@@H]2OCCCC[C@@H](C)Oc3ccc(NC(=O)c4ccccc4)cc3C(=O)N([C@@H](C)CO)C[C@H]2C)cc1,0.83% (inactive)
4,COc1ccc(NC(=O)CSc2nnc(Cc3ccccc3)c(=O)n2N)cc1,-0.143% (inactive)
5,CN1C(=O)c2cccc3c(N)ccc(c23)C1=O,28.3% (active)
6,CCc1cccc(NC(=O)O[C@H]2[C@H](OC(=O)Nc3ccccc3-c3ccccc3)[C@H](OC(=O)Nc3ccccc3-c3ccccc3)[C@@H](OC)O[C@@H]2CO)c1,-0.082% (inactive)
7,O=C(O)c1ccc(/C=N/NC(=S)NCc2ccccc2)cc1,0.16% (inactive)
8,Cc1noc(C)c1NC(=O)N(C)C[C@H]1OCCCC[C@H](C)Oc2ccc(NC(=O)Nc3ccc4c(c3)OCO4)cc2C(=O)N([C@H](C)CO)C[C@@H]1C,-0.482% (inactive)
9,COc1ccc(S(=O)(=O)N(C)C[C@H]2OCCCC[C@H](C)Oc3ccc(NC(=O)CCC(F)(F)F)cc3C(=O)N([C@@H](C)CO)C[C@@H]2C)cc1,0.44% (inactive)
10,COc1cccc(S(=O)(=O)N2C[C@H](O)COC[C@H]3O[C@@H](CC(=O)N4CCN(c5ccccc5)CC4)CC[C@@H]32)c1,0.06% (inactive)
11,CC(C)(C)S(=O)N1Cc2cc(C(=O)O)nc(-c3cccc(-c4cc5ccccc5o4)c3)c2[C@@H]1CCO (stereo partly specified),0.231% (inactive)
12,Cc1cccc(-c2ccc([C@@H]3[C@H](CO)N4CCCCN(C(=O)c5ccc6c(c5)OCO6)C[C@@H]34)cc2)c1,-0.344% (inactive)
13,O=C(N[C@@H]1CC[C@@H](CC(=O)N2CCc3ccccc3C2)O[C@H]1CO)C1CCC1,-0.096% (inactive)
14,O=S(=O)(Nc1ccc2nc(N3CCOCC3)sc2c1)c1ccccc1,-0.216% (inactive)
15,O=C(COc1coc(CN2CCN(c3ccccc3F)CC2)cc1=O)N1CCc2ccccc21,-0.217% (inactive)
16,O=C(C[C@H]1C(=O)N(c2ccc(F)c(F)c2)C[C@@H]1Cc1ccccc1)Nc1ccccc1,-0.246% (inactive)
17,Cc1cc(C)cc(NC(=O)CN2C(=O)c3ccccc3C2=O)c1,-0.094% (inactive)
18,CCC(=O)Nc1ccc(C(=O)N2CCN(C(=O)c3ccco3)CC2)cc1,44.4% (active)
19,O=C(COC(=O)c1ccc(O)cc1O)NNC(=O)c1cccs1,0.153% (inactive)
20,Cc1ccc2c(Cl)c(C(=O)Nc3nn[nH]n3)sc2c1,-0.027% (inactive)
21,COc1ccc(C2NC(=O)N(C)C(C)=C2[N+](=O)[O-])cc1 (stereo unspecified),0.013% (inactive)
22,CCCCNC(=O)N1CCN(S(C)(=O)=O)CC1,43% (active)
23,CN1c2ccc(-c3ccccc3F)cc2[C@@H]2[C@@H](CCN2C(=O)CN2CCOCC2)[C@H]1CO,-0.099% (inactive)
24,Cc1ccc2[nH]cc(CCNC(=O)c3ccc([N+](=O)[O-])cc3)c2c1,43.1% (active)

row,Structure (SMILES),"activity (Tm shift, normalised)"
1,O=C(Nc1ccccc1)N1C[C@@H]2[C@H](c3ccccc31)[C@H](CO)N2C(=O)c1ccccn1,-1.73% (inactive)
2,CCS(=O)(=O)N1CCC2(CC1)CN(Cc1ccc3c(c1)OCO3)[C@H](CO)c1[nH]c3cc(OC)ccc3c12,0.042% (inactive)
3,CCC(=O)Nc1ccc2c(c1)OC[C@H](C)N(C(=O)Cc1cccnc1)C[C@@H](C)[C@@H](OC)CN(C)C2=O,-0.218% (inactive)
4,Cc1ccc(CN2CCN(Cc3ccccc3-c3ccco3)CC2CCO)o1 (stereo unspecified),43.4% (active)
5,COc1cccc(S(=O)(=O)N2C[C@@H](O)COC[C@@H]3O[C@H](CC(=O)Nc4ccccc4)CC[C@H]32)c1,-0.453% (inactive)
6,CCC(=O)Nc1ccc2c(c1)C(=O)N(C)[C@@H]1CC[C@@H](CC(=O)NCc3ccccc3Cl)O[C@H]1CO2,-0.111% (inactive)
7,O=[N+]([O-])c1ccc(N2CCOCC2)cc1,-0.032% (inactive)
8,O=C(N[C@@H]1CC[C@@H](CC(=O)N2CCc3ccccc3C2)O[C@@H]1CO)C1CCOCC1,-0.035% (inactive)
9,CCOc1cc(NC(=O)Nc2ccccc2)c(OCC)cc1NC(=O)CC,-0.075% (inactive)
10,CCN1CCN(CC(=O)Nc2sc3c(c2C#N)CCC3)CC1,-0.078% (inactive)
11,Cc1cc(OCCCCOc2ccc(C#N)cc2)ccc1[N+](=O)[O-],0.385% (inactive)
12,O=C(NCCc1ccccc1)c1c[nH]c2ccc(F)cc2c1=O,0.52% (inactive)
13,NC(=O)N1CCc2ccccc21,43.1% (active)
14,COc1ccc(C(=O)CSc2nnnn2C)c(OC)c1,43% (active)
15,COC(=O)c1ccc(NC(=S)NN2CCOCC2)cc1,43.4% (active)
16,O=C(C[C@@H]1CC[C@@H](NC(=O)c2ccc3c(c2)OCO3)[C@H](CO)O1)NCc1ccc(F)cc1,-0.125% (inactive)
17,COc1cc(CN(C)Cc2nc3cc(C(F)(F)F)ccc3c(=O)[nH]2)ccc1OC(F)F,-0.382% (inactive)
18,COc1ccc(-n2nc(C(=O)NCC(=O)N3CCN(c4ccccc4OC)CC3)c3ccccc3c2=O)c(OC)c1,-0.112% (inactive)
19,Cc1ccc(S(=O)(=O)NC2CCCCCC2)cc1,43% (active)
20,CCC(C)N(C(=O)CSc1nnnn1-c1ccccc1OC)C1CCS(=O)(=O)C1 (stereo unspecified),-0.269% (inactive)
21,O=C(Nc1ccc(F)cc1)N1CCCCN2[C@H](CO)[C@H](c3ccc(-c4ccncc4)cc3)[C@@H]2C1,-0.055% (inactive)
22,C[C@@H]1CCCCO[C@@H](CN(C)Cc2ccccc2)[C@H](C)CN([C@H](C)CO)C(=O)c2cc(NC(=O)Nc3cccc4ccccc34)ccc2O1,-0.579% (inactive)
23,COc1ccc(F)c(-c2nc(CN3CCC(c4ccccc4)CC3)c(C)o2)c1,0.157% (inactive)
